Laboratory results published in publication PMC4242493, “Sequence specificity incompletely defines the genome-wide occupancy of Myc”.
The full ranking holds about 33,000 sequences; the median of “normalized occupancy” is about 0.075, and the highest 2% start at about 0.095. The full list was thinned out, with the highest values kept by preference.

biological target: MaxL homodimer (Homo sapiens, UniProt P61244 1-160); assay: universal protein-binding microarray (PBM); PBS-based mixture, 10 nM His-tagged protein dimer, 2% milk, 200 ng/uL BSA, 50 ng/uL salmon testes DNA, 0.02% TX-100; detection with Alexa 488 anti-His antibody;; high values mean tight binding; settings: protein: recombinant; tags: C-terminal His-tag (pET21a); chain copies: 2; dsDNA, one strand shown
Sequence (P61244 whole entry): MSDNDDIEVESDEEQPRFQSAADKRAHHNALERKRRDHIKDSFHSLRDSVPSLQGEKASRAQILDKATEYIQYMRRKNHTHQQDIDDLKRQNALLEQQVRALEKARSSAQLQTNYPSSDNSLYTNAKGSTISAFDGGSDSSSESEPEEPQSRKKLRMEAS
Method in brief: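 Agilent 4 x 44 K arrays carrying the 'all 10-mer' universal design were incubated with His-tagged protein dimer at 10 nM. Protein that bound was tagged using fluorophore-conjugated anti-His antibody at 10 ng/μL, and a GenePix 4400A scanned the arrays to give an intensity for every 8-mer. Each binding occupancy value expresses an intensity relative to the top-ranked intensity.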

Point of comparison: CCTTAACA, binding signal 0.0794 normalized occupancy. Against it:
- TTCATAAA — lower, 0.0768 normalized occupancy
- CAGACCCC — higher, 0.085 normalized occupancy
- CAGTAGAA — lower, 0.0771 normalized occupancy
- ACGTCGTC — higher, 0.0822 normalized occupancy
- CATGCTCG — higher, 0.106 normalized occupancy
- TATGCTCA — higher, 0.0848 normalized occupancy
- CATGCTCC — higher, 0.105 normalized occupancy
- AATGCTCG — lower, 0.0783 normalized occupancy
- AATGCTCA — higher, 0.0829 normalized occupancy
- GATGCTCC — lower, 0.0753 normalized occupancy
- GATGCTCA — lower, 0.0734 normalized occupancy
- CGTGCTCC — higher, 0.085 normalized occupancy
- CATGCTCA — higher, 0.099 normalized occupancy
- CTTTACCA — lower, 0.0764 normalized occupancy
- ATTGGGGC — lower, 0.0771 normalized occupancy
- ACGTGGCG — higher, 0.107 normalized occupancy
- ATGTGGCG — higher, 0.0879 normalized occupancy
- ACCTGGCT — lower, 0.0765 normalized occupancy
- ACGTGGCA — higher, 0.106 normalized occupancy
- ACGTGGCT — higher, 0.101 normalized occupancy
- CCGTGGCG — lower, 0.0765 normalized occupancy
- ACGTGGCC — higher, 0.094 normalized occupancy
- AAGTGGCT — lower, 0.072 normalized occupancy
- AGGTGGCA — higher, 0.082 normalized occupancy
- CCGTGGCA — lower, 0.077 normalized occupancy
- TCGTGGCA — higher, 0.0869 normalized occupancy
- GCGTGGCA — higher, 0.121 normalized occupancy
- GGTCTGTA — lower, 0.0752 normalized occupancy
- CCTTGTCC — lower, 0.0743 normalized occupancy
- CTGACTCA — lower, 0.0764 normalized occupancy
- AACCAAGT — lower, 0.0721 normalized occupancy
- GAGGAGAA — lower, 0.0783 normalized occupancy
- GGTAACTA — lower, 0.077 normalized occupancy
- CAACTTAG — lower, 0.0721 normalized occupancy
- AGGCACCT — lower, 0.078 normalized occupancy
- CTATTTTC — lower, 0.0775 normalized occupancy
- CCAAACGC — lower, 0.073 normalized occupancy
- GCGACTCA — lower, 0.0767 normalized occupancy
- GCGTGGCC — higher, 0.0977 normalized occupancy
- CCGTGGCC — lower, 0.0738 normalized occupancy
- GAGTGGCC — lower, 0.073 normalized occupancy
- GGACAACA — lower, 0.0742 normalized occupancy
- AAGGTGTA — lower, 0.0773 normalized occupancy
- ACCGTGTG — higher, 0.0873 normalized occupancy
- CCCGTGTC — higher, 0.0814 normalized occupancy
- ACCGTGTA — lower, 0.0779 normalized occupancy
- AACGTGTA — higher, 0.11 normalized occupancy
- CAGGTGTA — higher, 0.0957 normalized occupancy
- CAGGTGTC — higher, 0.0839 normalized occupancy
- CACGTGTC — higher, 0.574 normalized occupancy
- AACGTATA — higher, 0.0869 normalized occupancy
- CAAGTGTC — lower, 0.0772 normalized occupancy
- AACGTGTG — higher, 0.108 normalized occupancy
- ATCGTGTG — higher, 0.0889 normalized occupancy
- GATGCAAA — lower, 0.0761 normalized occupancy
- GTTCGTAA — lower, 0.0774 normalized occupancy
- CCTAGATA — lower, 0.0756 normalized occupancy
- ACCGTACA — lower, 0.0768 normalized occupancy
- AAATAGCA — higher, 0.0843 normalized occupancy
- ACTATAAC — higher, 0.0847 normalized occupancy
- AGTTTTTG — lower, 0.0729 normalized occupancy
- ATTGCGAA — lower, 0.074 normalized occupancy
- ATGGGTAG — higher, 0.0856 normalized occupancy
- ATGATTGG — higher, 0.0808 normalized occupancy
- AAGAGCAG — lower, 0.0746 normalized occupancy
- CCCGTGTA — higher, 0.0861 normalized occupancy
- ACCGTGTC — lower, 0.072 normalized occupancy
- AAGGTGTC — lower, 0.0775 normalized occupancy
- GACGTGTA — higher, 0.0816 normalized occupancy
- CACGTGTA — higher, 0.536 normalized occupancy
- AACGTGTC — higher, 0.101 normalized occupancy
- AATGGCTC — lower, 0.0777 normalized occupancy
- AATTAGTG — higher, 0.0813 normalized occupancy
- AAGTGTCT — lower, 0.073 normalized occupancy
- CCGTGTCG — lower, 0.075 normalized occupancy
- ACGTGTCT — higher, 0.0997 normalized occupancy
- ACGTGTCG — higher, 0.106 normalized occupancy
- AGGTGTCG — lower, 0.0793 normalized occupancy
- ACGTGTCA — higher, 0.0923 normalized occupancy
- ATTGAGAG — lower, 0.0765 normalized occupancy
- CATAGGGG — higher, 0.085 normalized occupancy
- AGATGGAA — higher, 0.0827 normalized occupancy
- ACATAGCA — higher, 0.0807 normalized occupancy
- GCACGTGC — higher, 0.834 normalized occupancy
- GCACGTAC — higher, 0.0883 normalized occupancy
- GCACGTGA — higher, 0.36 normalized occupancy
- GGACGTGA — lower, 0.0764 normalized occupancy
- GTACGTGA — lower, 0.078 normalized occupancy
- GCACGTCC — lower, 0.0788 normalized occupancy
- GATTGGGA — lower, 0.076 normalized occupancy
- TGCGCCCA — lower, 0.0758 normalized occupancy
- CGATTTCA — lower, 0.072 normalized occupancy
- GCCTGGCA — lower, 0.0722 normalized occupancy
- ATAACATC — higher, 0.0807 normalized occupancy
- ACAACACA — higher, 0.0849 normalized occupancy
- ACAACATG — higher, 0.0952 normalized occupancy
- ACAACATA — higher, 0.0833 normalized occupancy
- ATAACACG — higher, 0.0958 normalized occupancy
- GTAACACA — higher, 0.0828 normalized occupancy
- ATAACACA — higher, 0.0874 normalized occupancy
- ACAACATC — lower, 0.0778 normalized occupancy
- ACAACACC — higher, 0.0812 normalized occupancy
- ATAACATG — higher, 0.0981 normalized occupancy
- ATAACATA — higher, 0.0882 normalized occupancy
- ACAACACG — higher, 0.0955 normalized occupancy
- GTTTCTTA — lower, 0.0733 normalized occupancy
- GTAGGCTA — lower, 0.0748 normalized occupancy
- CACATGGC — higher, 0.199 normalized occupancy
- AACATGGC — higher, 0.0896 normalized occupancy
- AACATGGG — higher, 0.0935 normalized occupancy
- CACATGGG — higher, 0.166 normalized occupancy
- GACATGGC — higher, 0.0801 normalized occupancy
- AACATGGA — higher, 0.0836 normalized occupancy
- CCCATGGA — higher, 0.0846 normalized occupancy
- ACCATGGG — higher, 0.0927 normalized occupancy
- CAAATGGG — higher, 0.0805 normalized occupancy
- CACATGGA — higher, 0.162 normalized occupancy
- CCCATGGG — higher, 0.0962 normalized occupancy
- GACATGGA — higher, 0.0844 normalized occupancy
- ATAAGAGG — lower, 0.073 normalized occupancy
- AGGACAAG — lower, 0.0738 normalized occupancy
- GAGTCTGA — lower, 0.0726 normalized occupancy
- TATTACAA — higher, 0.0802 normalized occupancy
- CAAACCGA — lower, 0.0737 normalized occupancy
- GGAGAACA — lower, 0.0748 normalized occupancy
- CGACGTCA — lower, 0.0748 normalized occupancy
- ATACAAGG — lower, 0.0755 normalized occupancy
- CATAGGCG — lower, 0.0751 normalized occupancy
- ACGTGCCA — higher, 0.115 normalized occupancy
- ACGTGCCG — higher, 0.0929 normalized occupancy
- ACGTGCCT — higher, 0.0959 normalized occupancy
- TCGTGCCA — higher, 0.0874 normalized occupancy
- CCGTGCCA — lower, 0.0772 normalized occupancy
- ACGTGCCC — higher, 0.0948 normalized occupancy
- AACAATAC — lower, 0.076 normalized occupancy
- CTTTCCAA — lower, 0.0733 normalized occupancy
- AATGCACT — lower, 0.0779 normalized occupancy
- CCTGCACG — higher, 0.0845 normalized occupancy
- CATGCACC — higher, 0.0986 normalized occupancy
- AATGCACA — lower, 0.0785 normalized occupancy
- GATGCACA — higher, 0.0921 normalized occupancy
- GATGCACC — lower, 0.0775 normalized occupancy
- AATGCACC — lower, 0.0777 normalized occupancy
- CATGCACG — higher, 0.101 normalized occupancy
- AATGCACG — higher, 0.0974 normalized occupancy
- CATGCACA — higher, 0.0961 normalized occupancy
- CTTGCACA — higher, 0.0801 normalized occupancy
- TATGCACA — higher, 0.0883 normalized occupancy
- GAGACATA — higher, 0.0802 normalized occupancy
- AGATAATC — lower, 0.0755 normalized occupancy
- ACAGGCAT — higher, 0.0804 normalized occupancy
- ATCGCAAT — lower, 0.0728 normalized occupancy
- AATCTTCA — lower, 0.072 normalized occupancy
- ACGAAAAG — lower, 0.0718 normalized occupancy
- ACCTTATG — higher, 0.0812 normalized occupancy
- ATGGCATA — higher, 0.085 normalized occupancy
- ATGGCACG — higher, 0.0985 normalized occupancy
- ATGGCACA — lower, 0.0786 normalized occupancy
- CTGGCACA — lower, 0.0744 normalized occupancy
- ACGGCGTC — lower, 0.0722 normalized occupancy
- ACGGCGTA — lower, 0.0728 normalized occupancy
- ATGGCATG — higher, 0.0968 normalized occupancy
- AAGGCATA — lower, 0.0742 normalized occupancy
- ACGGCGTG — higher, 0.0958 normalized occupancy
- AAGGCATT — lower, 0.0725 normalized occupancy
- ATGGCATC — higher, 0.0919 normalized occupancy
- AAGGCATG — higher, 0.0988 normalized occupancy
- CGATGATA — lower, 0.0772 normalized occupancy
- CTTAATCA — lower, 0.073 normalized occupancy
- CAGAGACA — lower, 0.0742 normalized occupancy
- CTTCACCA — higher, 0.085 normalized occupancy
- AACAACCA — lower, 0.0769 normalized occupancy
- AAAACATA — higher, 0.0798 normalized occupancy
- AAAGAGGA — lower, 0.0738 normalized occupancy
- ACCTCAAA — lower, 0.0749 normalized occupancy
- CTTGCGTA — lower, 0.0773 normalized occupancy
- GGCTTCCA — lower, 0.0728 normalized occupancy
- CAGGCATA — higher, 0.0804 normalized occupancy
- ACGGCATG — higher, 0.103 normalized occupancy
- CAGGCATC — lower, 0.0725 normalized occupancy
- ACGGCATA — lower, 0.0754 normalized occupancy
- ACGGCATC — lower, 0.0761 normalized occupancy
- CAGGCATG — higher, 0.0964 normalized occupancy
- GACAGACC — lower, 0.0741 normalized occupancy
- AACTCCAG — lower, 0.0726 normalized occupancy
- AGTGCTGC — lower, 0.072 normalized occupancy
- GATTTGAC — lower, 0.0751 normalized occupancy
- CCGCATCC — lower, 0.0787 normalized occupancy
- ACGCATGG — higher, 0.136 normalized occupancy
- CCGCATTC — lower, 0.072 normalized occupancy
- ACGCATAC — higher, 0.0842 normalized occupancy
- CCGCATGA — higher, 0.113 normalized occupancy
- ACGCATTG — higher, 0.0891 normalized occupancy
- ACGCATTC — lower, 0.0764 normalized occupancy
- CCGCATAA — higher, 0.0821 normalized occupancy
- ACGCATGC — higher, 0.124 normalized occupancy
- CCGCATGC — higher, 0.128 normalized occupancy
- ACGCATAG — higher, 0.0818 normalized occupancy
- CCGCATCA — higher, 0.0853 normalized occupancy
- ACGCTGTG — lower, 0.0735 normalized occupancy
- ACAGGGAG — lower, 0.0726 normalized occupancy
- AAAGGCAG — lower, 0.0731 normalized occupancy
- CGGGTGAC — lower, 0.0779 normalized occupancy
- ATTCATAA — higher, 0.0836 normalized occupancy
- ATGTAGGC — lower, 0.0776 normalized occupancy
- GAAAAGAA — lower, 0.0746 normalized occupancy
- GGCATTTA — higher, 0.0801 normalized occupancy
- GGATCGGA — lower, 0.0725 normalized occupancy
- ACGCATCA — higher, 0.0829 normalized occupancy
- ACGCATGA — higher, 0.102 normalized occupancy
- GCGCATGA — higher, 0.0897 normalized occupancy
- AGGCTACA — lower, 0.0725 normalized occupancy
- ACCACAGG — lower, 0.0732 normalized occupancy
- ACGTAGGC — lower, 0.0765 normalized occupancy
